Compound activity (PubChem)
Sampled rows, rich in hits. Any-hit rate of the full collection: about 3.8%.
Shn3 inh set2: inhibitors of Schnurri-3 3'UTR reporter in osteoblasts. actives 0.52% (n = 360,000). inhibition, % at 12.5 µM. Clone20 osteoblast Shn3 3'UTR firefly luciferase, 24 h. AID 588674;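 active = mean inhibition of at least 75% with every replicate also reaching 75%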
Gli-Sufu block: Gli-Sufu pathway antagonism. Sufu-KO-LIGHT fibroblasts, Gli luciferase reporter luminescence. inhibition, % at 5 µM. actives 0.74% (n = 340,000). AID 588413;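 active = inhibition above about 55%, limit read from the data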
Mdm2 MdmX PPI: disrupts the human Mdm2-MdmX interaction; SaOS-2 split-luciferase Mdm2/MdmX complementation, luminescence; O15151+Q00987; inhibition, % at 8 µM; actives 3% (n = 330,000);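 active = inhibition of at least 50% at 8 µM in the primary screen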
Jurkat NFkB inh: inhibitors of the PMA/ionomycin-induced NF-kB reporter in Jurkat cells | PMA/ionomycin-induced NF-kB luciferase reporter, luminescence | inhibition, % at 4 µM | actives 0.53% (n = 330,000) | AID 435003; in the data active = inhibition above about 50%
697 NFkB inh: inhibitors of the PMA/ionomycin-induced NF-kB reporter in 697 B cells. 697 B-cell NF-kB luciferase reporter, 16 h. inhibition, % at 4 µM. actives 0.33% (n = 330,000); in the data active = inhibition above about 35%
Numbers stand for hits; n = inactive; x = not tested or not shown; ! = not confirmed by another sample.

SMILES	Shn3 inh set2	Gli-Sufu block	Mdm2 MdmX PPI	Jurkat NFkB inh	697 NFkB inh
CCOC(=O)Cn1c2c(c(=N)c3c1CCC3)CCCC2	n	n	n	n	n
CCN(c1ccccc1)S(=O)(=O)c1ccc(C(=O)Nc2ccncc2)cc1	n	n	n	n	n
COc1ccc(CC(N)c2csc(Nc3nc(C)cnc3C)n2)cc1 (centres undefined)	n	x	x	x	x
COc1ccc(NC(=O)Nc2nnc(-c3ccccc3SCc3ccccc3)s2)cc1	n	n	n	n	n
COc1ccc(Nc2nc3ccc(C)cc3cc2C#N)c(OC)c1	n	n	n	n	n
CCN(CC)CCNC(=O)c1ccc2c(=O)n(C3CCCC3)c(=S)[nH]c2c1	n	70.7	n	n	n
Cc1cc(C)cc(NC(=O)CC2Oc3ccc(C)cc3NC2=O)c1 (centres undefined)	n	n	n	n	n
CN(C(=O)COC(=O)c1cccc(S(=O)(=O)N(C)c2ccccc2)c1)C1CCCCC1	n	n	n	n	n
COc1ccc(NC(=O)CCOc2cc(C)ccc2C)cc1S(=O)(=O)N1CCCCC1	92.6	n	n	n	n
O=[N+]([O-])c1ccccc1N=Nc1c(O)[nH]c2ccc(F)cc12	85.1	n	x	x	x
COCc1cc(CN2CCCC2)c(O)c2ncccc12	n	n	n	n	n
C=CCn1c(=O)c2ccccc2n2c(SCC(=O)/C(C#N)=C(\C)N)nnc12	93.3!	n	n	n	n
COc1cccc(OC2(C)CCN(Cc3cccn3-c3nccs3)C2)c1 (centres undefined)	n	x	x	x	x
CCN1C/C(=C\c2cccc([N+](=O)[O-])c2)C(=O)/C(=C/c2cccc([N+](=O)[O-])c2)C1	95.0	n	x	x	x
COc1cccc(/C=N/NC(=O)c2c(-c3ccccc3)noc2C)c1O	88.3	n	n	n	n
Cc1cccc(N2CC(O)(c3cccs3)[N+]3=C2CCCC3)c1C (centres undefined)	90.0	n	n	n	n
O=C(NC1CCCCCC1)C1CCC(=O)N(Cc2ccccc2F)C1 (centres undefined)	n	n	n	n	n
COc1ccc2c(c1)C(=O)[C@@H](O)[C@H](c1ccc(OC)c(Br)c1)O2	n	n	n	n	n
COCC(=O)OC1CCn2c1nc1c2C(=O)C(C)=C(NC(C)=O)C1=O (centres undefined)	88.7	n	x	x	x
N#Cc1c(NCc2ccccc2)ccnc1NCc1cccnc1	84.6	n	n	n	n
COc1ccc(C(=O)N2CCN(C(=O)c3cc(OC)c(OC)c(OC)c3)CC2)cc1	n	n	n	n	n
CCCCNC(=S)N/N=C1\C(=O)c2cccc3cccc1c23	n	n	n	n	n
CCOC(=O)c1c(NC(=O)c2nn(CC)cc2Br)sc(C)c1C	84.0	n	n	n	n
Cn1c2c(c(=O)[nH]c1=O)C(c1cccc(O)c1)C1=C(N2)c2ccccc2C1=O (centres undefined)	n	55.6	x	x	x
O=C(NNc1c([N+](=O)[O-])cc(C(F)(F)F)cc1[N+](=O)[O-])c1ccco1	n	n	n	n	n
SMILES	Shn3 inh set2	Gli-Sufu block	Mdm2 MdmX PPI	Jurkat NFkB inh	697 NFkB inh
CC1OC2CC(=O)OC2C2=C1C(=O)c1c(O)cccc1C2=O (centres undefined)	93.8	x	x	x	x
O=C(COC(=O)c1ccc(OC(F)F)cc1)NCC1CCCO1 (centres undefined)	n	x	x	x	x
O=S(=O)(NCC1CCCN(Cc2ccccc2O)C1)c1cccc2cccnc12 (centres undefined)	n	n	n	n	n
Cc1ccccc1NC(=O)Cc1nc(COC(=O)c2cccc([N+](=O)[O-])c2)cs1	n	n	n	n	n
COc1cccc(C(=O)O)c1OS(=O)(=O)c1ccc(C)cc1	n	x	x	x	x
COc1ccc(Oc2nc(SC)nc3ccsc23)cc1	n	n	n	n	n
O=C(c1ccc(COc2ccccc2Br)o1)N1N=C(C(F)F)CC1(O)C(F)F (centres undefined)	n	n	n	n	n
Cc1cc(C)cc(N2C(=O)CC(Sc3nnnn3-c3ccccc3)C2=O)c1 (centres undefined)	88.1	n	n	n	n
COc1ccc(/C=C2\SC(=S)N(CCCC(=O)Nc3ccc(C(=O)O)cc3)C2=O)cc1OC	n	n	n	n	n
CO/N=C(\Cn1ncc(NC2CCCCC2)c(Br)c1=O)c1ccc(Cl)cc1	87.6	n	n	n	n
Cc1ccc(C(C)C)c(OCc2ccc(C(=O)N/N=C/c3cccc(O)c3O)cc2)c1	93.6	92.8	x	x	x
O=C(OCc1ccccc1)N1Cc2ccnnc2CC1c1ccccc1Br (centres undefined)	n	x	x	x	x
CC1=NOC(=O)/C1=C\c1ccc(-c2ccccc2Br)o1	90.5	n	x	x	x
NS(=O)(=O)c1ccc(NC(=O)CSc2n[nH]c(=O)n2C2CC2)cc1	n	n	n	n	n
CCOc1cc(/C=C2\C(=O)ON=C2C)ccc1OCc1ccccc1	91.3	n	n	n	n
CCOC(=O)CNC(=O)C1(NC(=O)CNC(=O)OCc2ccccc2)CCCC1	90.7	n	x	x	x
CCn1nnc2cc(C(=O)Nc3cc(Cl)ccc3C)ccc21	88.1	n	n	n	n
CCn1ncc(Br)c1C(=O)Nc1ccc(C(C)C)cc1	n	n	n	n	n
C[C@@H]1C[C@H]2[C@@H]3CCC4=CC(=O)C=C[C@]4(C)[C@@]3(Cl)[C@@H](O)C[C@]2(C)[C@@]1(OC(=O)c1ccco1)C(=O)CCl	n	n	n	n	n
C[n+]1c(-c2ccccc2)cc2c(=Cc3ccccc3)c3ccccc3n21	n	77.1	x	x	x
Nc1nnc(SCC(=O)Nc2ccc(N3CCOCC3)cc2)s1	91.0	n	n	n	n
COc1ccc(OC)c2c1C(=O)c1ccccc1C2=O	x	n	n	n	n
CC(=O)O[C@H]1CC[C@@]2(C)C(=CC[C@H]3[C@@H]4CC[C@H](C(C)=O)[C@@]4(C)CC[C@@H]32)C1	86.5	n	n	n	n
COCCN(C(=O)COC(=O)C1CC1C)c1c(N)n(Cc2ccccc2)c(=O)[nH]c1=O (centres undefined)	n	n	n	n	n
COc1ccc(NC(=O)CN(c2ccccc2F)S(=O)(=O)c2ccc(C)cc2)cc1	n	n	n	n	n
SMILES	Shn3 inh set2	Gli-Sufu block	Mdm2 MdmX PPI	Jurkat NFkB inh	697 NFkB inh
Cc1ccc(NC2CCCN(C(=O)c3cccs3)C2)cc1C (centres undefined)	n	n	n	n	n
CCC(=O)OCCNc1cc(Sc2nc3ccccc3[nH]2)c2nonc2c1[N+](=O)[O-]	95.7	n	x	x	x
O=C(CCN1C(=O)/C(=C\c2ccc(F)cc2)SC1=S)Nc1ccc(O)cc1	n	n	n	n	n
CC(c1ccc(F)cc1)n1c(-c2cccs2)n[nH]c1=S (centres undefined)	n	n	n	n	n
CC(C)OC(=O)c1ccc(NCc2cc(O)ccc2O)cc1	95.2	n	x	x	x
CCCCC[C@H]1CN(Cc2ccc(OC)cc2)C(=O)[C@@H]1CC(=O)NCc1ccccc1	88.6	n	n	n	n
CCc1c(C(C)=O)oc2ccc3c(C)cc(=O)oc3c12	n	x	n	n	n
CN=c1scc(-c2ccc(F)cc2)n1/N=C/c1ccc(O)c(O)c1	88.9	58.2	n	n	n
CCCC(=O)OCCNc1cc(Sc2nccn2C)c2nonc2c1[N+](=O)[O-]	95.1	n	x	x	x
N#C/C(=C/c1ccc(N2CCOCC2)o1)c1ccc(Cl)cc1	91.2	n	x	x	x
CC(C)(C)n1nnnc1C(c1cccs1)N1CCCC2(CCCCC2)C1 (centres undefined)	85.3	n	n	n	n
CC1=CC2C(C(O)CC3(C)C2CC(C)C32OCOC23COCO3)C2(C)C/C(=C\O)C(=O)C=C12 (centres undefined)	87.5	n	x	x	x
